Measured values published in PubChem BioAssay.
Calls of active or inactive are those of the source. The rule behind the calls is not given here.

These compounds were tested against Pantothenate synthetase (Mycobacterium tuberculosis (strain ATCC 25618 / H37Rv)) (UniProt P9WIL5) (assay: Recombinant Mtb pantothenate synthetase (PanC) inhibitors, coupled enzyme, confirmatory (AID 375;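 note: 0% = full reaction with vehicle and 100% = no enzyme background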)). Conditions: coupled enzyme assay; at 10 µM, hits give high values.
Sequence of Pantothenate synthetase (Mycobacterium tuberculosis (strain ATCC 25618 / H37Rv)) (P9WIL5 whole entry, looked up): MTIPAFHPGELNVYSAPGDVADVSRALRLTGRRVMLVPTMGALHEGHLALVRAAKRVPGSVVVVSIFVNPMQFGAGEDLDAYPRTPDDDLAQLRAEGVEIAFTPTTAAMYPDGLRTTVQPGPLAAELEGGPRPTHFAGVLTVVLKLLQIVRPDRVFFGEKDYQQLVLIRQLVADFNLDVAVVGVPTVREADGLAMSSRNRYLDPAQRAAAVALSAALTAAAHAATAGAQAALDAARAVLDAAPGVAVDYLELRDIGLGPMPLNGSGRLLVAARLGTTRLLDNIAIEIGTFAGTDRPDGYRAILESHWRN

Compound | inhibition
CCOc1ccccc1NC(=O)CN(C)S(=O)(=O)c1cccc2nsnc12 | 11% (inactive)
N#CC(C(=O)Nc1ccccc1)=C1CCCCC1 | 7% (inactive)
CCOC(=O)CC(=O)CSc1nc(-c2cccnc2)ccc1C#N | 0% (inactive)
COc1cccc(-c2nc3n(n2)C(c2ccccc2Cl)C(C(N)=O)=C(C)N3)c1 (stereo not given) | 0% (inactive)
CC(=O)N=c1sc(S(N)(=O)=O)nn1C | 0% (inactive)
CCOc1ccccc1NC(=O)CSc1nnc2c(CC)c(C)nc(N)n12 | 0% (inactive)
COc1ccc(NC(=O)c2cc(C(C)C)on2)c(OC)c1 | 0% (inactive)
Cn1c2ccc(F)cc2c2ncn(CCN3CCOCC3)c(=O)c21 | 6% (inactive)
COc1cccc(NC(=O)C2C3C=CC4(O3)C2C(=O)N(C(C)C)C4C(=O)NC2CCCCC2C)c1 (stereo not given) | 2% (inactive)
O=C(c1cc(-c2cccc(O)c2)on1)N1CCN(C(c2ccccc2)c2ccccc2)CC1 | 8% (inactive)
N#CCCn1ccc(NC(=O)c2ccc(Cl)cc2)n1 | 0% (inactive)
COc1ccc(-n2nc(C(=O)NCC(=O)NCC3CCCO3)c3ccccc3c2=O)cc1 (stereo not given) | 0% (inactive)
COCCn1c(=NC(=O)CSC(C)=O)sc2cc(F)ccc21 | 12% (inactive)
Cc1nnc(SCC(=O)Nc2ccc(Br)cn2)[nH]c1=O | 1% (inactive)
c1ccc(N2CCN(Cc3ccnc4ccccc34)CC2)cc1 | 2% (inactive)
COc1ccccc1N1CCN(CC(O)COc2cccc3ccccc23)CC1 (stereo not given) | 3% (inactive)
O=C(Nc1ccc(Cl)cc1C(=O)Nc1ccncc1)c1ccco1 | 4% (inactive)
Cc1cc(S(=O)(=O)n2cnc3ccccc32)c(C)cc1Cl | 0% (inactive)
COC(=O)c1ccc2c(c1)nc(C)n2CCO | 0% (inactive)
Cn1c(=O)[nH]c(=O)c2c1nc(N1CCc3ccccc3C1)n2CCSc1nc2ccccc2s1 | 4% (inactive)

Compound | inhibition
CC(=O)[C@@]1(O)CC[C@H]2[C@@H]3C[C@H](C)C4=CC(=O)C=C[C@]4(C)[C@@]3(F)[C@@H](O)C[C@@]21C | 6% (inactive)
CS(=O)(=O)Nc1ccc(C(=O)NCc2ccc3c(c2)OCO3)cc1 | 4% (inactive)
CCCOc1cccc(C2/C(=C(/O)c3ccccc3)C(=O)C(=O)N2CCN(C)C)c1 (stereo not given) | 0% (inactive)
O=C(CSCCSCC(=O)c1ccco1)c1ccco1 | 0% (inactive)
CCS(=O)(=O)N1CCCC(c2nc(-c3cccc(OC)c3)no2)C1 (stereo not given) | 0% (inactive)
CC(=O)c1c(C)[nH]c(C(=O)Nc2c(C)n(C)n(-c3ccccc3)c2=O)c1C | 7% (inactive)
COc1cccc(OC)c1C(=O)Nc1ccc(CN2CCCCC2)cc1 | 0% (inactive)
CCOC(=O)CSc1nc2cc(C(=O)NCc3ccco3)ccc2c(=O)n1-c1ccc(F)cc1 | 3% (inactive)
Oc1c(Cl)cc(Cl)c2c1NCCC2 | 1% (inactive)
CN(C)c1nc(Oc2ccc(N)cc2)nc(N(C)C)n1 | 0% (inactive)
COc1ccc(NC(=O)CSc2nnc(Cc3cccn3C)n2-c2ccc(F)cc2)cc1 | 0% (inactive)
Cn1c(=O)[nH]c(=O)c2c1nc(N(CCO)Cc1ccccc1)n2Cc1ccccc1Cl | 4% (inactive)
CCOC(=O)c1ccccc1NC(=O)CSc1nnc(COc2ccccc2C)n1C | 2% (inactive)
O=C1CC(c2ccco2)CC(O)=C1C=NCCN1CCNCC1 (stereo not given) | 0% (inactive)
COc1ccc2cc(C(c3nnnn3C(C)(C)C)N3CCc4ccccc4C3)c(=O)[nH]c2c1 (stereo not given) | 11% (inactive)
NS(=O)(=O)c1ccc(CCNC(=O)c2cccnc2)cc1 | 1% (inactive)
COc1ccc(S(=O)(=O)NCC(c2cccnc2)N2CCN(c3ccc(F)cc3)CC2)cc1C (stereo not given) | 0% (inactive)
Cn1c(CN2CCOCC2)nnc1SCC(=O)NCCc1ccccc1 | 0% (inactive)
CN(C)CCCC1(c2ccc(F)cc2)OCc2cc(C#N)ccc21 (stereo not given) | 0% (inactive)
O=C(Cc1ccccc1)Nc1ccc(CN2CCOCC2)cc1 | 0% (inactive)
